Some test systems named below: HCT-15 colon; HT29 colon; SNB-75 CNS; SNB-19 CNS; U251 CNS; PC-3 prostate; SK-MEL-5 melanoma; UACC-62 melanoma; LOX IMVI melanoma; SK-MEL-28 melanoma; SK-MEL-2 melanoma; EKVX NSCLC; SN12C renal; UO-31 renal; TK-10 renal; ACHN renal; CAKI-1 renal; A498 renal; HL-60(TB) leukemia; CCRF-CEM leukemia.
Holding throughout (assay): NCI-60 one-dose screen, 48 h (100 = growth as untreated, 0 = no growth, -100 = all killed)
Settings in all cases: 10 µM unless noted

Values joined by “and” are separate entries in the source; they are usually repeats but may differ in a detail not shown here. Equal entries are not always repeated. Compounds without any hit were thinned out: in the full panel of roughly 83,000, 20% have a hit.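 Single-dose data. Exposure time 48 hours. Values below 10 considered active.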 Values without a mark were called inactive. Active and inactive are the calls of the source.

`CC1(C)N(Nc2ccccc2)C(=O)C2CCCN21` (stereo not given): the growth with HCT-15 colon was 44.5%; with HT29 colon, 65.7%; in the test on SNB-75 CNS, 50.7%; with SNB-19 CNS, 95.4%; in the test on U251 CNS, 85.2%; with PC-3 prostate it was 9.48% (active). In addition, the growth in the test on SK-MEL-5 melanoma was 97.5%; in the test with UACC-62 melanoma, 21.7%; in the test with LOX IMVI melanoma it was 6.21% (active); in the test on SK-MEL-28 melanoma, 79%; in the test with SK-MEL-2 melanoma it was 84%; in the test on EKVX NSCLC it was 74.4%. The growth in the test on SN12C renal is 91.5%; in the test on UO-31 renal, 32.2%; in the test on TK-10 renal it was 59.6%; with ACHN renal, 21%; in the test with CAKI-1 renal, 6.09% (active); with A498 renal, 96.5%. For the same compound, the growth was -31.4% (active) in the test with HL-60(TB) leukemia and 18.5% in the test on CCRF-CEM leukemia.
With `C[C@]12CC[C@@H](OC(=O)N(CCCl)N=O)C[C@@H]1CC[C@@H]1[C@@H]2CC[C@]2(C)C(=O)CC[C@@H]12`, the growth is 72.8% in the test on HCT-15 colon; 57.9% in the test with HT29 colon; 63.4% with SNB-75 CNS; 37.5% with SNB-19 CNS; 34.5% in the test on U251 CNS; 45.6% with PC-3 prostate. Further, the growth with SK-MEL-5 melanoma is 56.8%; with UACC-62 melanoma, 30.4%; with LOX IMVI melanoma, 46.4%; with SK-MEL-28 melanoma, 99.4%; in the test on SK-MEL-2 melanoma, 37.8%; with EKVX NSCLC, 59.8%. In addition, the growth in the test on SN12C renal is 43%; in the test on UO-31 renal it was 49.9%; with TK-10 renal, 81.8%; in the test on ACHN renal, 21.7%; in the test with CAKI-1 renal, 20.7%; in the test with A498 renal, -10.1% (active). The growth with HL-60(TB) leukemia was -21.8% (active); in the test on CCRF-CEM leukemia, 26.6%.
For `COc1ccc(N)cc1OC`, the growth in the test with HCT-15 colon was 94.4%; in the test on HT29 colon, 105%; with SNB-75 CNS it was 92%; with SNB-19 CNS, 101%; with U251 CNS, 117%; in the test with PC-3 prostate, 80.1%. Besides, the growth was 107% in the test on SK-MEL-5 melanoma; 97.5% with UACC-62 melanoma; 105% in the test with LOX IMVI melanoma; 112% in the test on SK-MEL-28 melanoma; 106% with SK-MEL-2 melanoma; 111% in the test on EKVX NSCLC. Moreover, the growth was 89.2% in the test on SN12C renal; 90.5% in the test with UO-31 renal; 120% with TK-10 renal; 100% in the test on ACHN renal; 99% in the test on CAKI-1 renal; 100% in the test on A498 renal. In addition, the figures for the growth with HL-60(TB) leukemia and in the test with CCRF-CEM leukemia were 114% and 98.6%, respectively.
As to `O=C(NCCCN1CC1)Nc1cccc2ccccc12`, the growth is 106% and 100% with HCT-15 colon; 83.9% in the test with HT29 colon; 105% and 102% in the test on SNB-75 CNS; 88.5% and 95% in the test on SNB-19 CNS; 87% and 86.6% in the test on U251 CNS; 87.8% and 89.7% in the test on PC-3 prostate. Besides, the growth in the test with SK-MEL-5 melanoma was 107% and 93.3%; in the test with UACC-62 melanoma, 98% and 105%; with LOX IMVI melanoma, 95.6% and 78.4%; with SK-MEL-28 melanoma it was 107% and 115%; with SK-MEL-2 melanoma, 97.1% and 97.9%; in the test with EKVX NSCLC it was 109% and 103%. Besides, the growth is 94.4% and 97.5% with SN12C renal; 97.7% and 83.7% in the test on UO-31 renal; 103% and 93.3% with TK-10 renal; 93% and 87.6% in the test with ACHN renal; 95.8% and 85.1% in the test on CAKI-1 renal; 124% and 86.9% with A498 renal. In addition, the growth in the test on HL-60(TB) leukemia is 107%; in the test with CCRF-CEM leukemia, 108% and 86.3%.
Regarding `COc1cc(C2C3=C(CCCC3=O)N(CCO)c3cc4c(cc32)CCC4)cc(OC)c1OC` (stereo not given), the growth in the test with HCT-15 colon was 89.2%; in the test on HT29 colon it was 71.7%; in the test with SNB-75 CNS, 99.5%; with SNB-19 CNS, 87.3%; in the test with U251 CNS, 88.3%; in the test with PC-3 prostate, 80.7%. Further, the growth in the test on SK-MEL-5 melanoma was 87.1%; in the test on UACC-62 melanoma it was 67.7%; in the test on LOX IMVI melanoma, 80.4%; in the test on SK-MEL-28 melanoma, 96.9%; in the test on SK-MEL-2 melanoma it was 76.9%; in the test on EKVX NSCLC, 81.2%. In addition, the growth was 92.6% in the test with SN12C renal; 67.8% in the test on UO-31 renal; 82.1% in the test on TK-10 renal; 94.9% with ACHN renal; 64% with CAKI-1 renal; 100% with A498 renal. Further, the values for the growth in the test on HL-60(TB) leukemia and in the test with CCRF-CEM leukemia were 102% and 20.3%, respectively.
Take `COC(=O)C12C3C4C1C1C2C3C41NC(=O)c1csc([C@@H](C[C@H](C(C)C)N(C)C(=O)[C@@H](NC(=O)[C@H]2CCCCN2C)C2CC2)OC(C)=O)n1` (stereo not given in full): the growth in the test on HCT-15 colon is 12.6%; in the test on HT29 colon, -16.7% (active); in the test with SNB-75 CNS it was 45.3%; with SNB-19 CNS, 39.7%; in the test on U251 CNS, 10.8%; in the test on PC-3 prostate, 23.5%. Moreover, the growth in the test with SK-MEL-5 melanoma was -14.7% (active); in the test with UACC-62 melanoma, 48%; with LOX IMVI melanoma it was 16.3%; with SK-MEL-28 melanoma, 57.8%; in the test with SK-MEL-2 melanoma, 19.1%; in the test with EKVX NSCLC, 60.2%. Besides, the growth is 31.1% in the test with SN12C renal; 45.6% in the test on UO-31 renal; 41.2% with TK-10 renal; 36.4% with ACHN renal; 38.1% in the test with CAKI-1 renal; -3.52% (active) with A498 renal. The values for the growth in the test with HL-60(TB) leukemia and in the test with CCRF-CEM leukemia were -37.4% (active) and 16.5%, respectively.
